Our source for the Potency values is PubChem BioAssay AID720584 (National Center for Advancing Translational Sciences (NCATS), 2013).

The structures appear in SMILES notation. The list shows a part of the results. Inconclusive results are not listed. Calls of active or inactive are those of the source. Calls follow the shape of the dose curve; as a rule, active = well fitted inhibition curve with a large enough effect; inconclusive = small, poorly fitted or top-dose-only effect; inactive = flat fitted curve, though single readings scatter.
Potency is read from the fitted curve at half-maximal effect.

The assay deals with Trypanosoma brucei pyruvate kinase (TbPYK). The experiment in a line: qHTS of Trypanosoma Brucei Inhibitors: Orthogonal Assay for Cherry-picked Compounds. Also: nearly all actives have a fitted effect of over 75% in size. Particulars: recombinant TbPYK, ADP-Glo luminescence, 60 min. The text has this:
Members of the Trypanosomatidae family of parasitic protozoans cause a spectrum of diseases throughout the tropical and subtropical world. Sleeping sickness, caused by two subspecies of Trypanosoma brucei, is endemic to areas of sub-Saharan Africa, while Chagas' disease, a manifestation of Trypanosoma cruzi infection, is prevalent throughout Central and South America. In addition, many species of Leishmania are responsible for a range of cutaneous and visceral diseases, causing ulcers, destructive lesions and kalaazar, a lethal infection of the viscera. These diseases cause severe public health and economic burdens on populations that are often already caught in a tragic cycle of poverty, poor nutrition and disease. Collectively, parasites of the trypanosomatid family infect 30 million people worldwide (~500 million live in endemic areas), and account for ~130K deaths annually. Existing treatments have developed little in the past 50 years, and suffer from toxicity, poor efficacy and resistance; the goal of this project is to develop lead drugs that will be suitable for entry into pre-clinical trials. […] Glycolysis in axenically cultured T. cruzi, representing the intracellular pathogenic stage, is also essential for these parasites. {Engel, 1987} This project aims to discover and optimize selective inhibitors of the glycolytic enzyme pyruvate kinase (PYK) from Trypanosoma brucei, the parasite that causes sleeping sickness. […] While the primary qHTS provides a luminescence-based detection of TbPyK by measuring ATP production, the orthogonal assay will measure the amount of ADP substrate remaining. […]
Briefly, 2 uL of substrate/TbPYK buffer (all columns but column 4) are dispensed into Greiner white solid-bottom 1536-well assay plates. […] ADP-Glo reagent II is then added (5 uL), followed by a 10 minute room temperature incubation, before being transferred to a ViewLux high-throughput CCD imager (PerkinElmer), wherein single end-point measurements of luminescence are acquired using a clear filter. […]
Consider `O=C1NC(=O)N(c2ccccc2)C(=O)/C1=C/c1ccc([N+](=O)[O-])s1`, for which the Potency was 14.1 µM (active).

Consider `COc1ccc(N2C(=O)/C(=C/c3ccco3)C(=O)NC2=S)cc1`, for which the Potency is 6.31 µM (active).

As to `Cc1ccc2c(c1)=C/C(=C\c1c(O)[nH]c(=O)[nH]c1=O)C(=O)N=2`, the Potency is 25.1 µM (active).
